Source: PubChem BioAssay (NCI)
About 83,000 compounds went through this panel and 20% of them were active in at least one assay; those are over-represented in the sample as a whole.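 Compound tested at a single concentration for 48 hours in 96-well plates; a percent growth value below 10 was scored as active.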 Unmarked numbers belong to inactive results. Activity calls are given as the source filed them.

Experiments:
Test in all cases: NCI-60 one-dose screen, 48 h (100 = growth as untreated, 0 = no growth, -100 = all killed)
Conditions in all cases: 10 µM unless noted
DU-145 prostate = test system: DU-145 prostate
K-562 leukemia = test system: K-562 leukemia
MALME-3M melanoma = test system: MALME-3M melanoma
MDA-MB-231 breast = test system: MDA-MB-231 breast
RXF 393 renal = test system: RXF 393 renal
SF-268 CNS = test system: SF-268 CNS
SF-295 CNS = test system: SF-295 CNS
SF-539 CNS = test system: SF-539 CNS
UACC-257 melanoma = test system: UACC-257 melanoma
M14 melanoma = test system: M14 melanoma

| SMILES | growth (DU-145 prostate) | growth (K-562 leukemia) | growth (MALME-3M melanoma) | growth (MDA-MB-231 breast) | growth (RXF 393 renal) | growth (SF-268 CNS) | growth (SF-295 CNS) | growth (SF-539 CNS) | growth (UACC-257 melanoma) | growth (M14 melanoma) |
| --- | --- | --- | --- | --- | --- | --- | --- | --- | --- | --- |
| CCCCN[C@H]1CC[C@@]2(C)[C@@H](CC[C@@]3(C)[C@H]2[C@H](O)C[C@H]2/C(=C(\CCC=C(C)C)C(=O)OC)[C@@H](OC(C)=O)C[C@@]23C)[C@@H]1C | 112% | 30.5% | 96.9% | 114% | 103% | 100% | 99% | 99.3% | 98.1% | 96.2% |
| O=C1CC(N2C(=O)/C(=C/C(Cl)=C\c3ccc([N+](=O)[O-])cc3)SC2=S)C(=O)N1c1ccc(Cl)cc1 (stereo not given) | 22.4% | 6.26% (active) | 22.9% | -3.07% (active) | -64.1% (active) | 21.8% | 40.7% | 15.9% | 57.8% | 23.9% |
| Cn1cc(-c2nc(-c3c[nH]c4ccncc34)cs2)c2ccccc21 | 44% | -33.2% (active) | 54% | 25.2% | 70.8% | 77.3% | 65.5% | 78.7% | 91.2% | -71.5% (active) |
| c1cc2[nH]ncc2cc1-c1nc2ccc3[nH]ncc3c2c2c1CCCC2 | 23.3% | 15.3% | 12.1% | 31.1% | -15.8% (active) | 25.1% | 19.4% | -7.82% (active) | 20.2% | 2.16% (active) |
| O=C1c2c(c3c4ccccc4[nH]c3c3ccc4ccccc4c23)C(=O)N1CCN1CCCCC1 | 26.2% | -7.75% (active) | 73.9% | 75.7% | 65.7% | 39.6% | 30.4% | 46.3% | 85.4% | 30.2% |
| CCCCCCCCCCCCCCCCCCOc1ccccc1CC(=O)NCC[N+]1(C)CCCC1 | 56.8% | 36.9% | 52.4% | 43.1% | 4.86% (active) | 31% | 86.5% | 82.1% | 93.2% | 65.8% |
| CCc1nc2c(=O)[nH]cnc2o1 | 112% | 104% | 83.1% | 117% | 102% | 103% | 110% | 94.8% | 107% | 103% |
| O=C1Nc2ccccc2/C1=C\c1nc(-c2ccccc2F)n2ccccc12 | -26.7% (active) | 74.1% | 34.4% | 8.66% (active) | -42.7% (active) | 24.7% | 38.1% | -1.95% (active) | 45.7% | 53.4% |
| CCN(CC)c1nc(SCc2ccccc2Cl)ncc1C | 109% | 97.7% | 115% | 80.3% | 99.6% | 113% | 97.3% | 129% | 106% | 114% |
| COc1ccc(C2c3sc4c(F)cccc4c3Oc3nc[nH]c(=O)c32)cc1 (stereo not given) | 98.2% | 72.2% | 94.4% | 72.7% | 72.3% | 82% | 88% | 77.4% | 105% | 91.4% |
| OCCCC1CCN(C(Cc2ccccc2)c2ccccc2)CC1 (stereo not given) | 103% | 113% | 93.8% | 97.8% | 111% | 90.6% | 98.7% | 85.6% | 96.4% | 88.8% |
| C=CCc1c2c(c(OC)c3ccoc13)C(=O)/C(=C/c1ccccc1OC)O2 | 35% | 49.5% | 88.8% | 50.9% | 24.8% | 60.4% | 60.1% | 94.7% | 63.7% | 64.2% |
| O=C(c1cc2ccccc2o1)c1nn(-c2ccccc2)/c(=N/N=Cc2cn(-c3ccccc3)nc2-c2cc3ccccc3oc2=O)s1 | 103% | 78.2% | 98.9% | 86.2% | 107% | 96.8% | 104% | 98.4% | 103% | 97.8% |
| O=C(CSc1nc2ccc([N+](=O)[O-])cc2[nH]1)Nc1cccc(C(F)(F)F)c1 | 30.6% | 13.6% | -0.63% (active) | 38.5% | 44.7% | 24.3% | 33% | 36.5% | 14.3% | 27.6% |
| CC1(C)CC[C@]2(C(=O)O)CC[C@]3(C)C(=CC[C@@H]4[C@@]5(C)C/C(=C/O)C(=O)C(C)(C)[C@@H]5CC[C@]43C)[C@@H]2C1 | 85.2% | 32.2% | 89.9% | 111% | 93.7% | 57.2% | 79.9% | 29.2% | 91.6% | 79.1% |
| Cc1ccc2c3c(c(=O)[nH]c2c1)C1(C(C#N)=C(N)O3)c2cc(Br)ccc2-c2ccc(Br)cc21 | -7.81% (active) | 18.8% | -47.9% (active) | -33.9% (active) | -63.6% (active) | -26.9% (active) | -68.7% (active) | -51% (active) | 71.2% | 50.6% |
| C#COc1cccc(Nc2ncnc3ncc(NC(=O)CCl)cc23)c1 | 8.37% [6.25 µM] (active) | 15.3% [6.25 µM] | 37.1% [6.25 µM] | -4.91% [6.25 µM] (active) | -12.9% [6.25 µM] (active) | -6.57% [6.25 µM] (active) | 33.5% [6.25 µM] | 0.882% [6.25 µM] (active) | 59.4% [6.25 µM] | 35.8% [6.25 µM] |
| O=C1C(Cl)=C(Oc2ccccc2)C(=O)c2ccccc21 | 122% | 37.2% | 76.3% | 81.4% | 96.8% | 79.3% | 76.6% | 75.2% | 89.9% | 96.2% |
| O=C(Nc1ncc(Cc2ccc(Cl)c(C(F)(F)F)c2)s1)c1ccc2nnsc2c1 | 53.7% | 24.7% | 48.7% | 67.4% | 75.6% | 50.7% | 20% | 5.13% (active) | 64.9% | 32.2% |
| O=c1oc2c(cnc3ccccc32)cc1-c1ccsc1 | 104% | 92.8% | 101% | 101% | 105% | 94.6% | 103% | 93.4% | 101% | 101% |
| COc1cccc(/C=C/C(=O)c2cc3c(N)c(C(=O)Nc4ccccc4)sc3nc2C)c1 | 12% | 13.3% | 68.6% | 17.1% | -74.6% (active) | 18.2% | 44.8% | -16% (active) | 71.8% | 29.9% |
